Bioassay records from PubChem.
Mtb betalactam: beta-lactam sensitization of Mtb H37Rv; AID 434955; inhibition, % at 25 µM; hit rate 0.27% among 330,000; M. tuberculosis H37Rv growth with meropenem, percent inhibition; call rule not given here;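 further: growth measured after seven days incubation then overnight dye step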
Rv3671c inh: inhibits the M. tuberculosis serine protease Rv3671c. P9WHR9. inhibition, % at 5.96 µM. hit rate 0.048% among 320,000. AID 2606; in the data active means inhibition above about 38%;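 further: extracellular domain of Rv3671c used as enzyme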
UGM FP inh: blocks M. tuberculosis UGM enzyme | P9WIQ1 | purified UGM, fluorescence polarization probe displacement | inhibition, % at 10 µM | hit rate 0.06% among 320,000 | AID 504406; in the data active means inhibition above about 10%, passing the limit was not always enough; inconclusive means no clear call, values can overlap the other calls
GDH-TPI counter: counter-screen for M. tuberculosis FBA inhibitors: GDH-TPI coupled enzymes. GDH-TPI coupled enzyme counterscreen, NADH absorbance. hit rate 1.2% among 360,000. inhibition, % at 4.8 µM; in the data active means inhibition above about 30%
RecA intein inh: inhibitors of M. tuberculosis RecA intein splicing. P9WHJ3. cell-free RecA intein splicing, fluorescence. inhibition, % (no concentration beside the values). hit rate 0.75% among 290,000. AID 2221; in the data active means inhibition above about 30%; inconclusive means no clear call, values can overlap the other calls
Target sequence (P9WHJ3 whole entry, looked up): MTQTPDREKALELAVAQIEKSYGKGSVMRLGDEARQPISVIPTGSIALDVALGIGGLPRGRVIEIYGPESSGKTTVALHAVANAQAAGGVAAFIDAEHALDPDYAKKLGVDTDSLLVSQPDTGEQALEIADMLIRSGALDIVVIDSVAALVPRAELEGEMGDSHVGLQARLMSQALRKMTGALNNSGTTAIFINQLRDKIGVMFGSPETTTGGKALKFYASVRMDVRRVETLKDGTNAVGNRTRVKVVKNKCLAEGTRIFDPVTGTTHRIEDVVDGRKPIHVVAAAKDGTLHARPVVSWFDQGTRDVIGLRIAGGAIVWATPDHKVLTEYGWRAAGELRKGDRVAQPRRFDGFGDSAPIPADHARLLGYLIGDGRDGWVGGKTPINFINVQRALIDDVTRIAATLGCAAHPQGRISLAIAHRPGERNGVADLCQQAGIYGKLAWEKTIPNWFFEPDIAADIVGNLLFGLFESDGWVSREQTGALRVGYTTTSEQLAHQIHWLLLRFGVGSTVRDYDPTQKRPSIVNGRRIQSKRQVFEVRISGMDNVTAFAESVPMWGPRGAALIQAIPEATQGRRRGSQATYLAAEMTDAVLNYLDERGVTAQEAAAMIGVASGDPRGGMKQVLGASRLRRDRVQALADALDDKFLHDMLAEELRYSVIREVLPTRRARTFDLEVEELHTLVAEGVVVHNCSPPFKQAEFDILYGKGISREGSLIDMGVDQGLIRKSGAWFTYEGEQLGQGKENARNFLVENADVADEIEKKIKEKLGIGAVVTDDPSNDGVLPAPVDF
FBA Mtb inh: inhibits M. tuberculosis FBA enzyme | purified M. tuberculosis FBA, fluorescence read-out | inhibition, % at 1 µM | hit rate 2.3% among 360,000; in the data active means inhibition above about 27%
Hits are given with their value; – = inactive; ? = inconclusive; · = no result given; + = active, no number. This is a sample that favours compounds with a hit; in the whole collection about 4% have one here.

SMILES	Mtb betalactam	Rv3671c inh	UGM FP inh	GDH-TPI counter	RecA intein inh	FBA Mtb inh
O=C(CN(Cc1ccccc1)C(=O)CNS(=O)(=O)c1ccc(F)cc1)NCc1ccco1	–	–	–	–	–	–
CC(=O)Nn1cc2c(c1-c1ccccc1)c(=O)n(C)c(=O)n2C	–	–	–	–	–	–
COc1cc(C(=O)NCC(=O)N/N=C/c2ccc(-c3cccc([N+](=O)[O-])c3)o2)cc(OC)c1OC	–	–	–	37.6	–	–
N#Cc1nc(-c2ccc(Cl)cc2)oc1N1CCCCC1	–	–	–	–	–	+
CCN1CCN(C(=O)c2cc3c(=O)n4ccccc4nc3s2)CC1	–	–	–	–	–	192
COc1cc(C#Cc2ccc3cc(CCO)oc(=O)c3c2)cc(OC)c1	–	–	–	36.2	·	–
COc1ccc(C(=O)/C=C/N2CCCCC2)cc1OC	–	–	–	50	–	–
CC1=C(O)C(=O)C(C2=C(O)C(=O)C(C)=C(O)C2=O)=C(O)C1=O	·	·	·	49	·	–
O=C(NCc1cccnc1)c1ccc(=O)oc1	–	–	–	43.4	–	–
CC(=O)c1ccc(N2CCN(C(=O)c3cc(-c4cccnc4)nc4ccc(Br)cc34)CC2)cc1	–	–	–	46.3	–	–
COc1cc(C)nc(Nc2nc(C)c(C(C)=O)s2)n1	–	–	–	35	–	–
CC(=O)c1ccc(OCCCC(=O)N2CCN(S(=O)(=O)c3ccc(C(C)C)cc3)CC2)cc1	–	–	–	–	–	–
COc1ccc(-c2cc(C(F)(F)F)nc(SCC(=O)N(C)Cc3cn(C)nc3C)n2)cc1OC	–	–	–	41	–	–
C/C=C(/C)C(=O)OC(C)(C)[C@@H]1Cc2c(ccc3ccc(=O)oc23)O1	–	–	–	–	–	+
CCOc1ccccc1-n1c(O)c(C=Nc2c(C)n(C)n(-c3ccccc3)c2=O)c(=O)[nH]c1=O	–	–	–	–	–	–
COCCN(CCOC)C(=O)c1cc2c(=O)n3ccccc3nc2s1	–	–	–	31.7	·	+
CC(C)OC(=O)c1cc2c(ccn2C)n1CC(=O)N1CCC(Cc2ccccc2)CC1	–	–	–	–	–	–
Cc1ccc(/C=N/NC(=O)c2ccc3nc[nH]c3c2)o1	–	–	–	62.8	–	–
COc1ccc(OCCN2CCC(C(=O)NC(c3ccc(F)cc3)c3ncccc3C)CC2)cc1 (stereo unspecified)	·	·	·	–	·	–
CN1CCN(C(=O)CCCN2C(=O)/C(=C/c3ccccc3)SC2=S)CC1	–	–	–	–	–	–
COc1ccc(C(=O)N/N=C/c2ccc(N3CCOCC3)s2)cc1OC	–	–	–	–	·	–
O=C(NCc1cccnc1)c1cccc(Cl)c1	–	–	–	–	–	–
Cc1cc(OCC(=O)NC2CC(C)(C)NC(C)(C)C2)c2c(C)c(C)c(=O)oc2c1	–	–	–	–	–	131
CC1(C)Cc2ccccc2-c2nc(NCCCO)[nH]c(=O)c21	–	–	–	–	–	200
O=C(CN(Cc1ccc(F)cc1)C(=O)CCC(=O)Nc1ccccn1)NCCc1ccccc1	–	–	–	–	–	–
SMILES	Mtb betalactam	Rv3671c inh	UGM FP inh	GDH-TPI counter	RecA intein inh	FBA Mtb inh
CCCC(=O)Nc1ccc(Cc2ccc(NC(=O)CCC)c(C(=O)O)c2)cc1C(=O)O	–	–	11	–	–	–
Cc1cc(C)nc(NC(=O)/C=C/c2cccs2)c1	–	–	–	47.4	·	–
Cc1ccc(S(=O)(=O)NC(=O)c2ccc(-c3ccc(-c4ccccc4)cc3)o2)c(C)c1	–	–	–	·	36	·
COc1ccc(OC)c(-n2c(O)c(C=Nc3c(C)n(C)n(-c4ccccc4)c3=O)c(=O)[nH]c2=S)c1	–	–	–	32	–	–
Cc1cc(C)n2c(Br)c(CN3CC4CC(C3)c3cccc(=O)n3C4)nc2n1 (stereo unspecified)	–	–	–	–	–	–
COc1ccc(C(=O)Nc2cccc(/C=C/c3nc4ccccc4c(=O)[nH]3)c2)cc1	–	–	–	39	–	–
CCCc1cc(=O)oc2cc(C)cc(OC(C)C(=O)N[C@@H](Cc3c[nH]c4ccccc34)C(=O)O)c12 (stereo partly specified)	–	–	–	–	·	–
CC(=O)Oc1ccccc1C(=O)Oc1ccccc1C(=O)O	–	–	–	–	·	–
N=c1c(C(=O)NCc2ccco2)cc2c(=O)n3ccccc3nc2n1CC1CCCO1 (stereo unspecified)	–	–	–	–	–	+
O=C(NOCc1cscn1)Nc1ccccc1	·	·	·	–	·	–
CNC[C@H](Cc1cccc2ccccc12)NC[C@H](CCSC)NCC1CCC(C(C)(C)C)CC1 (stereo partly specified)	–	–	–	·	·	·
Cn1c(CC(=O)Nc2ccccc2)cc2ccccc21	–	–	–	–	–	–
COc1ccc(C(=O)OCC(=O)Nc2sccc2C(N)=O)cc1[N+](=O)[O-]	–	–	–	–	·	–
CCN1C(=O)C(O)(CC(=O)/C=C/C=C/c2ccccc2)c2ccccc21 (stereo unspecified)	–	–	–	41	–	–
O=C(CCCSc1nc(-c2ccco2)cc(C(F)(F)F)n1)NCC1CCCO1 (stereo unspecified)	–	–	–	32.9	·	–
Cc1c(C(=O)N2CCCC2)sc(NC(=O)c2ccco2)c1C#N	–	–	–	31	–	–
O=C(/C=C/c1ccccc1)NCc1ccco1	–	–	–	–	–	–
CCOc1ccccc1N1CC(C(=O)Nc2cc(Cl)ccc2-n2cncn2)CC1=O (stereo unspecified)	–	–	–	–	–	–
COc1cc(/C=N/NC(N)=S)ccc1OCC(=O)Nc1ccc(C)cc1	–	–	–	40	–	–
O=c1[nH]c2ccccc2cc1CN(CC1CCCO1)S(=O)(=O)c1ccc(Cl)cc1 (stereo unspecified)	–	–	–	–	–	–
Cc1ccsc1C(=O)OC(C)C(=O)NC1CCCCC1C (stereo unspecified)	·	·	·	–	·	–
Cc1ccc(C(=O)NCN2CCN(c3ccccc3)CC2)cc1	·	·	·	–	·	–
CCCCC(=O)Nc1ccc(C(=O)NNC(=S)NC(=O)c2ccco2)cc1	–	–	–	44	–	–
COc1cc(/C=C/c2nc3ccccc3c(=O)[nH]2)cc(Cl)c1O	–	–	–	–	·	–
NC(=NCCc1ccc(Cl)cc1)NS(=O)(=O)c1ccccc1	–	–	–	–	–	–
SMILES	Mtb betalactam	Rv3671c inh	UGM FP inh	GDH-TPI counter	RecA intein inh	FBA Mtb inh
COc1ccc(C2C=C(c3cccs3)Nc3nc(CCCO)nn32)cc1 (stereo unspecified)	–	–	29	·	·	·
CCOC(=O)NN1C(=O)c2ccccc2NC1c1ccc(N(C)C)cc1 (stereo unspecified)	–	–	–	–	–	–
Cc1ccc2nc3n(c(=O)c2c1)-c1ccccc1C(=O)NC3Cc1ccccc1 (stereo unspecified)	–	–	–	·	·	·
CCN1CCc2nc(NC(=O)c3ccccc3)sc2C1	–	–	–	33	–	–
C[C@@H]1CN(S(=O)C(C)(C)C)[C@@H](CCO)/C1=C\CCO (stereo partly specified)	·	·	·	–	·	–
O=C(Cn1nc(C(=O)O)c2ccccc2c1=O)Nc1ccc(Cl)c(S(=O)(=O)N2CCOCC2)c1	–	–	–	–	·	–
COc1ccc(NC(=O)/C(=C\c2ccc(OC)c(OC)c2)NC(=O)c2ccco2)cc1	–	–	–	37	–	–
Nc1c(C(=O)N2CCCCCC2)oc2ccccc12	–	–	–	–	–	–
COc1ccc(-c2cc(C(=O)Oc3ccc([N+](=O)[O-])cc3)c3ccccc3n2)cc1	–	–	–	–	–	+
CCCNC(=O)NC(=O)COC(=O)c1oc2ccc(OCC)cc2c1C	–	–	–	–	–	–
CC(C)c1cc(NCCN2CCOCC2)n2c(nc3ccccc32)c1C#N	·	·	·	–	·	–
O=C1CC(C(=O)Nc2ccc(Br)cc2)C2(CCCC2)O1 (stereo unspecified)	–	–	–	·	–	·
